In PubChem BioAssay (EPA / NIEHS) one finds outcome and AC50 data, which are given here for 28 molecules.

Structures are written as SMILES. Where “and” joins values, the source holds several entries; their conditions need not be identical. Identical values can stand only once. Results filed as inconclusive are left out. Calls of active or inactive are those of the source. The calls were made as follows, unless noted: active = hit-call score of the fitted dose curve at least 0.9, where 1 is the maximum; inconclusive = response in the unintended direction; inactive = score below 0.9.

Sequence of Estrogen receptor beta (Homo sapiens) (Q92731 whole entry, looked up, the tested form may be a part): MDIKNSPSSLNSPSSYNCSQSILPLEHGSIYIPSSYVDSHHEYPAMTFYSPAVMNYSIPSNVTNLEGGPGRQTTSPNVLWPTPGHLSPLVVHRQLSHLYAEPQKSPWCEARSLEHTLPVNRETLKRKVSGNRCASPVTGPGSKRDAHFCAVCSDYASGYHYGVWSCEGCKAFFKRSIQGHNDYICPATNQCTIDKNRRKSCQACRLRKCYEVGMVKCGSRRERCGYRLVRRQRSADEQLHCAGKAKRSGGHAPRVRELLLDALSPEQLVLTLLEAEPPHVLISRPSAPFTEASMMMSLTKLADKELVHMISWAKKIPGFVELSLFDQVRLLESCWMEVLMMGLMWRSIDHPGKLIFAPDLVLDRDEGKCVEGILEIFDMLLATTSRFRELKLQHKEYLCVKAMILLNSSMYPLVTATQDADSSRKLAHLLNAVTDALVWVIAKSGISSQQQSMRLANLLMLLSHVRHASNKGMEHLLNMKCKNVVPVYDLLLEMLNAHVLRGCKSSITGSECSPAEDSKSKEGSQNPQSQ

The first experiment has as its target Estrogen receptor beta (Homo sapiens) (UniProt Q92731). Briefly: OT_ER_ERbERb_1440: Odyssey Thera (OT) 24-hour HEK293T Protein-Complementation Assay for Estrogen Receptor-beta/-beta Homodimer (AID 2283380).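 Also: scored as signal increase over DMSO baseline for both agonists and antagonists.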 In outline: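 HEK293T cells stably expressing ER beta LBD (aa 310-547) homodimer fragment-complementation reporter, dosed 24 h. Cells formaldehyde-fixed, Draq5-stained; gain in nuclear (agonist) or nuclear plus cytoplasmic (antagonist) fluorescence versus DMSO read by laser scanning cytometry.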
Take `CC(C)C1CCC(Cc2ccc(Cl)cc2)C1(O)Cn1cncn1` (configuration not stated): the molecule was called inactive.
Usually AC50 stands for the concentration at which the activity in the assay is half-maximal. For `CCOP(=S)(OCC)SCSP(=S)(OCC)OCC`, the AC50 is 17.5 µM (active).
For the molecule `Clc1ccc(C2(Cn3cncn3)CC(Br)CO2)c(Cl)c1` (configuration not stated), the molecule was classed as inactive.
As to `OCc1ccco1`, the result was inactive.
Same read-out and setting: as for `COc1cc(OC)nc(NC(=O)NS(=O)(=O)c2ncccc2C(=O)N(C)C)n1`, the entry is “inactive”.
In the case of `Fc1ccc(C2(Cn3cncn3)OC2c2ccccc2Cl)cc1` (configuration not stated), the AC50 is 19.2 µM (active).
On to `CC(C)(C)CC(C)(C)c1ccc(O)cc1`, for which the AC50 was 1.04 µM (active) and 593 nM (active) and 1.02 µM (active).
In the case of `CC(C#N)CCC#N` (configuration not stated), the call was inactive.

In a further experiment the target is Estrogen receptor (Homo sapiens) (UniProt P03372). Put plainly: OT_ERa_GFPERaERE_0480: Odyssey Thera (OT) 8-hour HeLa Transcription Induction Assay for Estrogen Receptor (AID 2283381; active = hit-call score of the fitted dose curve at least 0.9, where 1 is the maximum; inactive = score below 0.9). In outline: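 Human cervical HeLa cells were treated for 8 hours, after which ERE-driven GFP induction was measured by fluorescence microscopy; increases over DMSO baseline defined activity.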
Sequence of Estrogen receptor (Homo sapiens) (P03372 whole entry, looked up): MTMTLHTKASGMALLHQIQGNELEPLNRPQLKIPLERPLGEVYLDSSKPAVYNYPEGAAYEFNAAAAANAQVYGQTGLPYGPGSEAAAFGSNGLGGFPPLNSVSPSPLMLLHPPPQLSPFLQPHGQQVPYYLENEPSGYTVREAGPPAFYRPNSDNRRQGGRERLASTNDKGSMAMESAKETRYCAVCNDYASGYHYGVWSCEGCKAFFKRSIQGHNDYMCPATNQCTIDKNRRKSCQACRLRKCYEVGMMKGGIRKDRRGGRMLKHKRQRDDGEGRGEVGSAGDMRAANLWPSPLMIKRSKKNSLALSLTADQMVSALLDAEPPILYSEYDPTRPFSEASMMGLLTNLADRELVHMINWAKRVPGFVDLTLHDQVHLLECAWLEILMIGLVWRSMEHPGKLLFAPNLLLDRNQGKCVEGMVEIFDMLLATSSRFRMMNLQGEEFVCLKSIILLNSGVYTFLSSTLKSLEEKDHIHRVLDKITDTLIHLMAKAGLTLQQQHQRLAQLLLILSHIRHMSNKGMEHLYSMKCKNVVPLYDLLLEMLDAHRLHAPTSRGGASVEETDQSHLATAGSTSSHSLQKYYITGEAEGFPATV
In the case of `C1CCC(NC2CCCCC2)CC1`, the result was inactive.
For `CC1(C)CCC(Cc2ccc(Cl)cc2)C1(O)Cn1cncn1` (configuration not stated), the outcome was inactive.
In the case of `C=C(C)C(=O)[O][Sn]([CH2]CCC)([CH2]CCC)[CH2]CCC`, the call was inactive.
On the same count and under the same terms, with `CCOP(=S)(OCC)Oc1nc(Cl)c(Cl)cc1Cl` the entry was “inactive”.
The same measure, in the same setting: with `CCN1CCC2(CC1)COc1cc3c(cc12)N(C(=O)c1ccc(-c2ccc(-c4nnc(C)o4)cc2C)cc1)CC3` the entry was “inactive”.
The same measure, in the same setting: as for `C=CC#N`, the entry is “inactive”.
On to `C[C@H]1CCCC(=O)CCC/C=C/c2cc(O)cc(O)c2C(=O)O1`, for which the AC50 was 0.103 µM (active).
Consider `Cc1ccccc1C(=O)Nc1cccc(OC(C)C)c1`, for which the call was inactive.
On the same count and under the same terms, with `COP(=S)(OC)Oc1ccc(Sc2ccc(OP(=S)(OC)OC)cc2)cc1` the entry was “inactive”; with `[O-][Cl+2]([O-])O`, “inactive”.
With `COP(=O)(OC)O/C(=C\Cl)c1cc(Cl)c(Cl)cc1Cl`, the call was inactive.
Same read-out and setting: with `O=C(Nc1ccc2[nH]ccc2c1)c1cc2cc(F)ccc2n1Cc1cccc(F)c1` the entry was “inactive”.
Turning to `CC(=O)[O][Hg][c]1ccccc1`, the AC50 was 4.11 µM (active).
As for `NNC(=S)NN`, the molecule was called inactive.
Regarding `CC1(C)Cc2cccc(O)c2O1`, the molecule was called inactive.
Consider `Clc1ccc(COC(Cn2ccnc2)c2ccc(Cl)cc2Cl)cc1` (configuration not stated), for which the AC50 was 63.8 µM (active).
With `CC(C)(c1ccccc1)c1ccc(O)c(C(C)(C)c2ccccc2)c1`, the molecule was called inactive.
Still for that read-out and setting: with `CC(C)C1CCC(Cc2ccc(Cl)cc2)C1(O)Cn1cncn1` (configuration not stated) the entry was “inactive”; with `CCOP(=S)(OCC)SCSP(=S)(OCC)OCC`, “inactive”; with `Clc1ccc(C2(Cn3cncn3)CC(Br)CO2)c(Cl)c1` (configuration not stated), “inactive”.
Still for that read-out and setting: with `OCc1ccco1` the entry was “inactive”.
With `COc1cc(OC)nc(NC(=O)NS(=O)(=O)c2ncccc2C(=O)N(C)C)n1`, the result was inactive.
Consider `Fc1ccc(C2(Cn3cncn3)OC2c2ccccc2Cl)cc1` (configuration not stated), for which the call was inactive.
Same read-out and setting: with `CCC[CH2][Sn]([CH2]CCC)([CH2]CCC)[O]C(=O)c1ccccc1` the entry was “inactive”.
In the case of `CC(C#N)CCC#N` (configuration not stated), the molecule was classed as inactive.

For the next experiment the target is unchanged. Briefly: OT_ERa_GFPERaERE_0120: Odyssey Thera (OT) 2-hour HeLa Transcription Induction Assay for Estrogen Receptor (AID 2283382). In outline:
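Cells (human cervical HeLa) receive compound, incubate 2 hours, then are imaged for fluorescent reporter induction. Images are quantified by high content analysis, and activity is fitted as gain of signal against DMSO.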
With `C1CCC(NC2CCCCC2)CC1`, the molecule was classed as inactive.
On the same count and under the same terms, with `CC1(C)CCC(Cc2ccc(Cl)cc2)C1(O)Cn1cncn1` (configuration not stated) the entry was “inactive”.
On to `C=C(C)C(=O)[O][Sn]([CH2]CCC)([CH2]CCC)[CH2]CCC`, for which the AC50 was 0.772 µM (active).
On to `CCOP(=S)(OCC)Oc1nc(Cl)c(Cl)cc1Cl`, for which the result was inactive.
Same read-out and setting: with `CCN1CCC2(CC1)COc1cc3c(cc12)N(C(=O)c1ccc(-c2ccc(-c4nnc(C)o4)cc2C)cc1)CC3` the entry was “inactive”.
Consider `C[C@H]1CCCC(=O)CCC/C=C/c2cc(O)cc(O)c2C(=O)O1`, for which the AC50 was 0.0915 µM (active).
For `Cc1ccccc1C(=O)Nc1cccc(OC(C)C)c1`, the outcome was inactive.
The same measure, in the same setting: with `COP(=S)(OC)Oc1ccc(Sc2ccc(OP(=S)(OC)OC)cc2)cc1` the entry was “inactive”; with `[O-][Cl+2]([O-])O`, “inactive”; with `COP(=O)(OC)O/C(=C\Cl)c1cc(Cl)c(Cl)cc1Cl`, “inactive”.
Regarding `O=C(Nc1ccc2[nH]ccc2c1)c1cc2cc(F)ccc2n1Cc1cccc(F)c1`, the outcome was inactive.
On to `CC(=O)[O][Hg][c]1ccccc1`, for which the AC50 was 12 µM (active).
For the molecule `NNC(=S)NN`, the outcome was inactive.
For the molecule `CC1(C)Cc2cccc(O)c2O1`, the result was inactive.
On the same count and under the same terms, as for `Clc1ccc(COC(Cn2ccnc2)c2ccc(Cl)cc2Cl)cc1` (configuration not stated), the entry is “inactive”; as for `CC(C)(c1ccccc1)c1ccc(O)c(C(C)(C)c2ccccc2)c1`, “inactive”.
Consider `CC(C)C1CCC(Cc2ccc(Cl)cc2)C1(O)Cn1cncn1` (configuration not stated), for which the AC50 was 90.2 µM (active).
Still for that read-out and setting: with `CCOP(=S)(OCC)SCSP(=S)(OCC)OCC` the figure was 10.9 µM (active).
Regarding `Clc1ccc(C2(Cn3cncn3)CC(Br)CO2)c(Cl)c1` (configuration not stated), the call was inactive.
Same read-out and setting: with `OCc1ccco1` the entry was “inactive”.
On to `COc1cc(OC)nc(NC(=O)NS(=O)(=O)c2ncccc2C(=O)N(C)C)n1`, for which the call was inactive.
The same measure, in the same setting: with `Fc1ccc(C2(Cn3cncn3)OC2c2ccccc2Cl)cc1` (configuration not stated) the entry was “inactive”; with `CC(C#N)CCC#N` (configuration not stated), “inactive”.

For another experiment, the target named is Bile acid receptor (Homo sapiens) (UniProt Q96RI1). Put plainly: OT_FXR_FXRSRC1_0480: Odyssey Thera (OT) 8-hour HEK293T Protein-Complementation Assay for Farnesoid X receptor/SRC-1 Co-activator (AID 2283383). In outline: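 PCA, HEK293T, 8 h compound exposure; FXR–SRC-1 binding reconstitutes split reporter; fluorescence intensity; positive-direction fit vs DMSO.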
Sequence of Bile acid receptor (Homo sapiens) (Q96RI1 whole entry, looked up): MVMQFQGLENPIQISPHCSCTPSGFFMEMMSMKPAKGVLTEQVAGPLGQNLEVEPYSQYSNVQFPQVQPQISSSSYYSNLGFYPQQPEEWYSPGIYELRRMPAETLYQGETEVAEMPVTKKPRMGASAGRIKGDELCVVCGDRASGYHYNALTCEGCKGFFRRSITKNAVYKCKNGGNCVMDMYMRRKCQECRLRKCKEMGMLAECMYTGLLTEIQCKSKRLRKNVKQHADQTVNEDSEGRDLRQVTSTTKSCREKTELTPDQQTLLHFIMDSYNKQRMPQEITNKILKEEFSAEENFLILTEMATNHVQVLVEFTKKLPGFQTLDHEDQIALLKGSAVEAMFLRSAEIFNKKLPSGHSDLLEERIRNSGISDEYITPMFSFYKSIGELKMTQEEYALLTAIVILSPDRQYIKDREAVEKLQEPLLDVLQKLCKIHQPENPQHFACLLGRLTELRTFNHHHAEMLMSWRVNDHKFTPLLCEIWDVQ
Regarding `CC1(C)CCC(Cc2ccc(Cl)cc2)C1(O)Cn1cncn1` (configuration not stated), the AC50 is 24.3 µM (active).
On the same count and under the same terms, as for `CCOP(=S)(OCC)Oc1nc(Cl)c(Cl)cc1Cl`, the figure is 35.1 µM (active).
Regarding `[O-][Cl+2]([O-])O`, the call was inactive.
Consider `Oc1cccc2cccnc12`, for which the result was inactive.
Consider `COP(=O)(OC)O/C(=C\Cl)c1cc(Cl)c(Cl)cc1Cl`, for which the result was inactive.
For `O=C(Nc1ccc2[nH]ccc2c1)c1cc2cc(F)ccc2n1Cc1cccc(F)c1`, the molecule was called inactive.
On to `O=C1C2(Cl)C3(Cl)C4(Cl)C(Cl)(Cl)C5(Cl)C3(Cl)C1(Cl)C5(Cl)C24Cl` (configuration not stated), for which the AC50 is 10.7 µM (active).
On to `Clc1ccc(C2(Cn3cncn3)CC(Br)CO2)c(Cl)c1` (configuration not stated), for which the result was inactive.
Same read-out and setting: as for `OCc1ccco1`, the entry is “inactive”; as for `Fc1ccc(C2(Cn3cncn3)OC2c2ccccc2Cl)cc1` (configuration not stated), “inactive”.
For `CC(C)(C)CC(C)(C)c1ccc(O)cc1`, the AC50 is 11.2 µM (active).
